# Where “and” joins values, the source holds several entries; their conditions need not be identical. Identical values can stand only once. A number with no mark means an inactive call. Calls follow the shape of the dose curve; as a rule, active = well fitted activation curve with a large enough effect; inconclusive = small, poorly fitted or top-dose-only effect; inactive = flat fitted curve, though single readings scatter.
# Target: Peroxisome proliferator-activated receptor alpha (Homo sapiens) (UniProt Q07869)
# Experiment: qHTS assay for small molecule agonists of the peroxisome proliferator-activated receptor alpha (PPARalpha) signaling pathway (AID 651778); also: % of control where 0% means no effect
# Conditions: PathHunter PPARalpha complementation, chemiluminescence, 6 h; hits give high values
# Source text: National Center for Advancing Translational Sciences [NCATS]
# NIH Chemical Genomics Center [NCGC]
# U.S. Environmental Protection Agency [EPA]
# National Institutes of Environmental Health Sciences [NIEHS]
# National Toxicology Program [NTP]
# The Peroxisome proliferator-activated receptors (PPARs) are lipid-activated transcription factors of the nuclear receptor superfamily with three distinct subtypes (alpha, garmma and beta/delta). All these subtypes heterodimerize with retinoid X receptor and have different physiological functions. PPARalpha is highly expressed in tissues with high rates of mitochondrial fatty acid oxidation, such as liver, heart, muscle, kidney and cells of the arterial wall. PPARalpha is a major regulator of lipid metabolism and energy homeostasis.
# A cell based assay was used to identify activators of PPARalpha. The assay detects binding of a ligand to PPARalpha leading to its activation, translocation and complementation thus forming a functional enzyme capable of hydrolyzing the substrate molecule and generating chemiluminescent signal.
# 2,000 cells in 6 uL/well were dispensed into white wall/solid bottom 1536-well plates using a Multidrop Combi (Thermo Scientific) dispenser. After incubation 37 C and 5% CO2 overnight, 23 nL compound or DMSO only were transferred by a pin tool. The plates were incubated for 6 hr at 37 C and 5% CO2. 3 ul PathHunter detection reagent (Discoverx) was then added to each well and following 60 min incubation at room temperature, chemiluminescence was quantified on a ViewLux CCD-based plate reader.
# Sequence of Peroxisome proliferator-activated receptor alpha (Homo sapiens) (Q07869 whole entry, looked up): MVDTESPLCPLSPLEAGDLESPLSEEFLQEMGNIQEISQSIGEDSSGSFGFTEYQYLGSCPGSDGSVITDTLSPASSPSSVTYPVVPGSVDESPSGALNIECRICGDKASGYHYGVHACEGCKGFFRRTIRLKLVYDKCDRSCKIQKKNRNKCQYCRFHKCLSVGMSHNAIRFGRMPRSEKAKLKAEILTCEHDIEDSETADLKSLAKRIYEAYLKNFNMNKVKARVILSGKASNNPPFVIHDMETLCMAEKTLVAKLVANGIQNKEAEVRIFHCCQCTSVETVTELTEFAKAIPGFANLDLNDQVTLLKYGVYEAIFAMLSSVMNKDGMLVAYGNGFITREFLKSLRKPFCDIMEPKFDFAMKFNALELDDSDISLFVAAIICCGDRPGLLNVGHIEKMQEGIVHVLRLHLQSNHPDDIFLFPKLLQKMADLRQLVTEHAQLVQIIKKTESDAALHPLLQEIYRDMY
row,SMILES,max response
1,CCCCSP(=O)(SCCCC)SCCCC,3.39%
2,C=CC1CC=CCC1 (stereo not given),-0.264% and -1.89%
3,Cc1ccc(O)c(C)c1,-1.5% and -1.55% and 1.86%
4,CCC(=O)Nc1ccc(Cl)c(Cl)c1,-0.456%
5,Clc1ccc2ccccc2c1,0.9%
6,C=CC(=C)C,4.78%
7,N#Cc1c(Cl)cccc1Cl,0.511%
8,CCOP(=S)(OCC)SCSC(C)(C)C,-1.59% and -3.9%
9,CNC(=O)Oc1cccc2c1OC(C)(C)O2,-1.3%
10,Clc1cccc(C(Cl)(Cl)Cl)n1,-0.105% and 0.0446%
11,Oc1ccc(Cl)cc1Cl,1.17% and -0.592%
12,CC(C)(C)C(=O)C(Oc1ccc(Cl)cc1)n1cncn1 (stereo not given),1.14% and -0.0791%
13,CC(C)Nc1nc(Cl)nc(NC(C)C)n1,-0.58%
14,Brc1ccc(Oc2cc(Br)c(Br)cc2Br)c(Br)c1,8.87% and 4.12% and 3.75%
15,CNC(=O)Oc1ccccc1OC(C)C,0.062%
16,Cc1cccc(C#N)c1,-0.3%
17,c1ccc2c(c1)CCCC2,-0.424%
18,c1ccc(N=Nc2ccccc2)cc1,-0.415% and -1.69%
19,C[N+](C)(C)Cc1ccccc1,-5.46% and 0.269%
20,CC(C)(C)OOC(C)(C)C,0.694%

row,SMILES,max response
1,Brc1ccccc1,-0.353% and -0.0548%
2,C=CC(=O)OCC,-5.18%
3,c1ccc(-c2ccccc2)cc1,-2.7% and -1.05%
4,O=C(Cl)C(Cl)(Cl)Cl,-1.02%
5,C1CCC2CCCCC2C1 (stereo not given),-8.42%
6,C=C(Cl)Cl,-2.47%
7,Cc1ccc2ccccc2c1,-0.593%
8,O=C(O)COc1ccc(Cl)cc1Cl,0.368% [middle of 4 runs]
9,CCCCOCCOP(=O)(OCCOCCCC)OCCOCCCC,5.47% and -1.69%
10,C=CCOC(=O)c1ccccc1N,1.13%
11,C[C@]12CC[C@H]3[C@@H](CCC4=CC(=O)CC[C@@]43C)[C@@H]1CC[C@@H]2O,-2.99%
12,Cc1cccc([N+](=O)[O-])c1,-3.99% and -0.65%
13,C[C@H]1CCCC(=O)CCC/C=C/c2cc(O)cc(O)c2C(=O)O1,-0.403% and -3.88% and -0.278%
14,COc1nc(NC(C)C)nc(NC(C)C)n1,-3.74%
15,CCSC(=O)Cl,0.356%
16,CCCCCCCC(=O)Cl,1.85%
17,CCCSC(=O)Cl,-0.0229%
18,N#CCCCl,-3.2% and -4.12%
19,c1ccc(OP(Oc2ccccc2)Oc2ccccc2)cc1,-2.33% and -1.84%
20,O=NN(CCO)CCO,-4.3%

# Reference: PubChem BioAssay (NCATS)
